Screening results from PubChem.
D2 ag-1: HTS Assay for Allosteric Agonists of the Human D2 Dopamine Receptor: Primary Screen for Agonists | D(2) dopamine receptor (Homo sapiens), P14416 | HEK293 T-REx D2 cells, calcium flux agonist mode | activation, % at 2 µM | 340,000 tested, 0.53% active | AID 485358, 2010;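 active = activation over 3 SD above normal in the single-dose calcium agonist read, cut at about 30% in these data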
Target sequence (P14416 whole entry, looked up): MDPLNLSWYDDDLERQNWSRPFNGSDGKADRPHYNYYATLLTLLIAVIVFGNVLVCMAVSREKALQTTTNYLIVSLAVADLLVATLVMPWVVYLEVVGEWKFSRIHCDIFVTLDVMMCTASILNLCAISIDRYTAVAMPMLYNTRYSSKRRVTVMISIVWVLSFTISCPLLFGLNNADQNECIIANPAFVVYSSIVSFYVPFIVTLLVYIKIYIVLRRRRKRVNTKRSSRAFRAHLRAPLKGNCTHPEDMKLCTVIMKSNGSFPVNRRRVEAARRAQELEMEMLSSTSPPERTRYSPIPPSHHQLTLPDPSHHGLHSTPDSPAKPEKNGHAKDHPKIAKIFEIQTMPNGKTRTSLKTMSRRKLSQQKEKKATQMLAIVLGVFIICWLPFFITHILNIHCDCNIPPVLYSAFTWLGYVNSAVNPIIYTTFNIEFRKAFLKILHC
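Tetracycline-induced HEK293 T-REx cells with force-coupled D2 receptor, plated overnight at 30 C, loaded with no-wash calcium dye. After a 10 s baseline, compound was pin-added and calcium flux read kinetically for 180 s; calcium rises flagged agonists.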
D2 PAM-1: Beta-Arrestin HTS for Positive Allosteric Modulators of the Human D2 Dopamine Receptor: Potentiators. D(2) dopamine receptor (Homo sapiens), P14416. DiscoveRx D2 beta-arrestin cells, luminescence, 90 min; 100% = 57 uM dopamine signal. potentiation, % (no concentration beside the values). 360,000 tested, 0.23% active. AID 624464, 2012; in the data active = potentiation above about 50%; inconclusive = mostly about 30% to 49%
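PathHunter D2 cells, attached overnight at 37 deg C, received compound in DMSO plus dopamine at EC20 (50 nM final) for 90 min at 37 deg C. Beta-arrestin recruitment was read as luminescence after 1 h with detection reagent at ambient temperature.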
D2 antagonist: HTS Assay for Allosteric Antagonists of the Human D2 Dopamine Receptor: Primary Screen for Antagonists; D(2) dopamine receptor (Homo sapiens), P14416; HEK293 TREx D2 cells, calcium flux, dopamine EC80; inhibition, % at 10 µM; 340,000 tested, 2% active; AID 485344, 2010; in the data active = inhibition above about 30%; inactive = below that, where a call was filed
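HEK293 T-REx D2 cells, tet-induced, calcium dye no-wash. Cpd pintool add, 180 s kinetic, then EC80 DA, 180 s kinetic. Ca flux read.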
D2 PAM-2: HTS Assay for Positive Allosteric Modulators of the Human D2 Dopamine Receptor: Primary Screen for Potentiators; D(2) dopamine receptor (Homo sapiens), P14416; HEK293 T-REx D2, calcium flux, EC20 dopamine potentiation; potentiation, % at 10 µM; 340,000 tested, 0.34% active; AID 485347, 2010;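 active = potentiation over 3 SD above the plate norm, cut at about 30% in these data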
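Potentiation of an EC20 dopamine calcium response measured kinetically over 180 s, after a preceding 180 s compound-only read flagging agonists. Cells: inducible Hek293 Trex D2 line, 4000/well, cultured overnight at 30 C before dye loading.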
D2 ag-2: Beta-Arrestin HTS for Positive Allosteric Modulators of the Human D2 Dopamine Receptor: Agonists | DiscoveRx PathHunter D2 beta-arrestin, luminescence, 90 min; 100% = 57 uM dopamine signal | activation, % (concentration not given with the values) | 360,000 tested, 0.084% active | AID 624465, 2012; in the data active = activation above about 40%; inconclusive = between about 15% and that limit
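Agonist mode: compounds alone added to overnight-plated D2 PathHunter cells for 90 min at 37 C, with 57 uM final dopamine (EC100) defining full response. Beta-arrestin recruitment detected by chemiluminescent reagent, read after 1 h at ambient temperature.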
A number is an active result; . = inactive; ? = inconclusive; / = no result given. This is a sample that favours compounds with a hit; in the whole collection about 2.4% have one here.

SMILES	D2 ag-1	D2 PAM-1	D2 antagonist	D2 PAM-2	D2 ag-2
COc1ccc2ccc3c(c2c1)N=CC1(O3)N(C)c2ccccc2C1(C)C (stereo not drawn)	.	71	.	.	.
CN(C)c1ccc(N=Cc2nc(-c3ccccc3)oc2O)cc1	/	.	/	/	.
CC(=O)Nc1ccccc1-c1nc2ccccc2n(C(C)C(=O)Nc2cc(Cl)ccc2C)c1=O (stereo not drawn)	.	/	/	.	/
Cc1ccc(CN2CCN(C(=O)C3CCC3)CC2)cc1	.	.	.	.	.
Nc1[nH]nc2ncc3cc4ccccc4nc3c12	.	.	59	.	.
O=c1cnnc(NCc2ccccc2)[nH]1	.	.	.	36	.
Cc1cc2nc(-c3ccccc3Br)n(/C=C(\c3ccccc3)n3c(=O)[nH]c4ccccc43)c2cc1C	/	.	/	/	.
COc1ccc(C(C)=O)cc1CC(=O)NCCCn1ccnc1	.	.	.	33.5	.
O=c1cc(-c2ccc(O)cc2)oc2ccc(O)cc12	.	.	37	.	.
CC(=O)c1cccc(NC(=O)c2cc(C)nc3c2c(C)nn3-c2cccc(Cl)c2C)c1	.	/	/	.	/
O=C(c1ccco1)N1CCN(C(c2ccccn2)c2nnnn2C2CCCC2)CC1 (stereo not drawn)	.	.	.	35	.
CN(Cc1ccccc1)C(=O)CCN1C(=O)c2cccc([N+](=O)[O-])c2C1=O	/	.	/	/	.
N/C(Cc1ccc([N+](=O)[O-])cc1)=N\OC(=O)c1cccc(Br)c1	.	.	.	.	63
O=C(CCC(=O)N1CCOc2ccc(Cl)cc21)NCc1ccccc1	.	.	37	.	.
COC(=O)CCC(=O)OC1(C)C(=O)C=C2C=C(C3CC3)N(Cc3ccc(OC)cc3)C=C2C1=O (stereo not drawn)	.	.	.	.	.
COc1cc(-c2nc(C(=O)NC3CCN(Cc4ccccc4)CC3)cc3c2[nH]c2ccccc23)cc(OC)c1OC	.	.	74	.	.
Cc1cc(C)cc(C(=O)N2CC(=O)Nc3ccc(Br)cc3C2c2ccccc2)c1 (stereo not drawn)	.	/	/	.	/
COc1ccc(N2CCN(C(=O)c3cn(C)c4ccc(S(=O)(=O)N(C)C5CCCCC5)cc4c3=O)CC2)cc1	.	/	/	.	/
CC(C)Cn1cc(NC(=O)NCc2ccccc2Cl)c2ccccc2c1=O	.	/	/	.	/
C=CC[C@@H]1C=C[C@H](O/N=C/[C@@H](NS(=O)(=O)c2ccc(C)cc2)[C@H](C)/C=C/CC(=O)OC)[C@@H](CO)O1	.	/	31	.	/
O=C(N/C(=C/c1ccc(Br)cc1)C(=O)N1CCOCC1)c1ccc(Br)o1	.	.	.	86.1	.
N#Cc1ccsc1NC(=O)CN1C(=O)NC2(CCCC2)C1=O	.	/	40	.	/
Cc1ccc(-n2ncc3c(N4CCCC4)ncnc32)c(C)c1	.	.	.	.	.
O=C(NCCc1ccccc1)c1cccc2c(-c3cccnc3)coc12	/	.	/	/	.
CCCCn1c(S(=O)(=O)O)nc2ccccc21	.	.	33.1	.	.
SMILES	D2 ag-1	D2 PAM-1	D2 antagonist	D2 PAM-2	D2 ag-2
CCCCN(C)C(=O)c1ccc2c(c1)N(Cc1cccc(Cl)c1)C(=O)c1ccccc1S2=O (stereo not drawn)	.	/	/	.	/
CCOc1ccc(CN2C(=O)C(=O)c3cccc(C)c32)cc1OC	.	/	/	.	/
CC1=CC(C)(C(Cl)Cl)C(C)=CC1=O (stereo not drawn)	.	.	.	70	.
COc1ccccc1C(=O)Nc1nc(-c2ccc(S(=O)(=O)N3CCOCC3)cc2)cs1	.	55.7	.	.	.
COc1ccc(C(C(=O)NCC2CCCO2)N(C(=O)CNC(=O)c2ccco2)c2ccc(C)c(C)c2)cc1OC (stereo not drawn)	.	.	.	.	.
Cc1ccc(C)c(NC(=O)COC(=O)CC2CC3CCC2C3)c1 (stereo not drawn)	/	.	/	/	.
COCCNc1nc(N2CCCCC2)c2cnn(C)c2n1	.	.	.	36	.
Cc1cccc(N(C)C(=O)CN(C)S(=O)(=O)c2ccc3[nH]c4c(c3c2)CCCC4)c1	.	/	/	.	/
COc1ccc(OCC(=O)Nc2ccccc2C(=O)N2CCOCC2)cc1	.	.	.	35.7	.
O=C(N/N=C/c1cccc2ccccc12)c1cc2ccccc2o1	.	.	52	.	.
COC(=O)c1cccc(-n2cnnn2)c1	.	.	.	.	.
CCOc1nc(NC(=O)NS(=O)(=O)Oc2ccccc2)nc(-c2ccccc2)n1	.	/	/	.	/
CCSc1nnc2ccc(-c3ccc(C)cc3)nn12	.	.	.	.	.
Cc1nc2ccccc2n1/N=C/c1ccc([N+](=O)[O-])s1	.	.	.	.	.
CCOC(=O)c1c(C)[nH]c(C)c1S(=O)(=O)N1CCCC(C(=O)N2CCN(c3cccc(C)c3C)CC2)C1 (stereo not drawn)	.	/	/	.	/
CCOC(=O)c1c(NC(=O)c2ccc(OCC)c(Br)c2)sc2c1CCCC2	.	/	/	.	/
CCOc1ccc(S(=O)(=O)N(CC(=O)Nc2cccnc2)c2ccccc2)cc1	.	/	/	.	/
O=C(Nc1ccc(S(=O)(=O)Nc2ncccn2)cc1)c1ccc(Br)cc1	/	.	/	/	.
Fc1ccc(NC(=S)NCCc2ccc(Cl)cc2)cc1	.	.	32	.	.
CC1CN(CCCCN2C(=O)c3ccccc3C2=O)CC(C)O1 (stereo not drawn)	.	.	40	.	.
CCOc1ccc(CNC(=O)c2ccc(Sc3ccc(C)cc3)c(N)c2)cc1OC	.	/	/	.	/
Cc1ccc2c(c1)C1CN(C)CCC1N2Sc1ccccc1[N+](=O)[O-] (stereo not drawn)	.	.	43	.	.
CCOC(=O)c1c(CN2CCOCC2)oc2ccc(OC)cc12	.	.	.	31	.
O=C(NCCN1C(=O)S/C(=C\c2cccnc2)C1=O)c1ccc([N+](=O)[O-])s1	.	.	33	.	.
CCOC(=O)c1cc2sccc2n1CC(=O)N1CCc2ccccc21	.	.	.	34	.
COCC1CCN(C(=O)c2cc(COc3ccc(OC)c4ccccc34)on2)C1 (stereo not drawn)	/	.	/	/	.
C=CC(=O)Nc1cccc(Nc2nc(N[C@H]3CC[C@H](N(C)C)CC3)nc3c2ncn3C(C)C)c1	/	.	/	/	.
c1ccc(-c2ccccc2OCCCN2CCCCC2)cc1	.	.	43	.	.
